Data on 114 molecules can be found in PubChem BioAssay AID488890 (Southern Research Specialized Biocontainment Screening …, 2010).

In all, about 320,000 compounds went through this assay and about 1,300 (0.41%) were called active. Not shown: some 3% with an inconclusive outcome. The rule behind the calls is not given here. The list is a sample of the results. Results with a measured potency or affinity are listed apart.

A short description of this test: growth inhibition of non-replicating M. tuberculosis (AID 488890).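 Note: plate controls were DMSO cells for no effect and high antibiotic wells for full effect.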 As to conditions: Mycobacterium tuberculosis non-replicating, at 25 µM, stronger effect = higher value.
The inhibition is the relative decrease from the control value, in per cent. Regarding `CC1(C)Oc2ccc(C(=O)N/N=C/c3ccc(O)cc3)cc2NC1=O`, the inhibition was 4.72%.

Turning to `CC(Sc1n[nH]c(N)n1)C(=O)Nc1cccc2ccccc12` (centres undefined), the inhibition was found to be 11%.

For the molecule `Cc1nn(-c2ccccc2)c(C)c1/C=N/NC(=O)c1cc(-c2cccs2)[nH]n1`, the inhibition came to 47.5%. For `O=C(Nc1cccc(Br)c1)c1ccc2nc(N3C(=O)CCC3=O)sc2c1` the value was 3.99%; for `Nc1c(C(=O)c2ccccc2)sc(Nc2ccccc2)c1S(=O)(=O)c1ccccc1`, 12.2%; for `COCCCC1CCN(C(=O)C2CCC(=O)N(C3CCCC3)C2)CC1` (centres undefined), -6.84%. To `CCNc1nc(=S)nc(NC(C)C)[nH]1` belongs -23%.

In the case of `CC(=O)Nc1ccc(C(=O)OCc2ccc(F)cc2Cl)cc1`, the inhibition was determined as 50%. For the molecule `COc1ccc(NC(=O)/C(C#N)=C/c2c(C)nn(-c3ccc(F)cc3)c2Cl)cc1OC`, the inhibition was 9.54%. Regarding `CCN(CC)S(=O)(=O)c1ccc(N2CC(C(=O)NCCc3ccc(Cl)cc3)CC2=O)cc1` (centres undefined), the inhibition amounted to 28.6%. For `O=C(N/N=C/c1ccccc1)c1c(O)c2ccccc2[nH]c1=O` the value was 58.7%; for `O=C(N/N=C/c1ccc(F)cc1)c1c(O)c2ccccc2[nH]c1=O`, 25.9%. `Cc1ccc(NC(=S)N(CCCN2CCOCC2)Cc2cccnc2)cc1C`: the inhibition was -0.2%. Consider `CSCCC(NC(=O)OCc1ccccc1)C(=O)O` (centres undefined), for which the inhibition was -8.32%. `Cc1ccc(SCC(=O)c2cc(C)c(O)c(C)c2)cc1`: the inhibition was determined as 0.12%. Consider `O=c1cc(-c2ccccc2Cl)oc2c(Br)ccc(O)c12`, for which the inhibition was -2.73%.

As for `Nc1ccc2oc(-c3ccccc3Cl)cc(=O)c2c1O`, the inhibition was -0.76%. To `Nc1ccc(O)c2c(=O)cc(-c3ccccc3Cl)oc12` belongs -0.68%; to `O=c1cc(-c2ccccc2Cl)oc2cccc(O)c12`, -8.34%. Take `COc1ccc(-c2[nH]nc3c2C(c2ccc(OC(=O)N4CCOCC4)cc2)C(C#N)=C(N)O3)cc1` (centres undefined): the inhibition worked out at 13.2%. For `CCc1cccc(C)c1NC(=O)CN(C)Cc1ccccc1F`, the inhibition is 23.6%. Take `C[C@H](CO)N1C[C@H](C)[C@@H](CN(C)C(=O)Nc2ccc(C(F)(F)F)cc2)Oc2c(NC(=O)Nc3ccccc3)cccc2C1=O`: the inhibition worked out at 32.4%. On to `CC1CCN(CCCOc2ccc(Br)cc2Cl)CC1`, for which the inhibition amounted to 33.5%. In the case of `Cc1ccc(OCCCCN2CCC(C)CC2)c(Br)c1`, the inhibition stood at 49.3%. Consider `Cc1ccc(C)c(NC(=S)NCCc2c[nH]c3ccccc23)c1`, for which the inhibition is 67%. As to `Clc1ccc2nc(CSc3ncn[nH]3)cn2c1`, the inhibition is -31.7%. With `c1ccc2[nH]c(SCc3cn4ccccc4n3)nc2c1`, the inhibition is -0.59%. For the molecule `O=[N+]([O-])c1ccc2nc(SCc3cn4cccnc4n3)[nH]c2c1`, the inhibition was -20.2%. In the case of `NC(=O)CSc1nc2ccc([N+](=O)[O-])cc2[nH]1`, the inhibition is 3.31%.

For `CCC(CO)NCc1sccc1C` (centres undefined), the inhibition was -5.31%.

Consider `Cc1cccc(C(=O)NC(=S)Nc2ccc(S(=O)(=O)N3CCN(C)CC3)cc2)c1`, for which the inhibition came out at 52.2%.

Consider `Cc1c(O)ccc(/C=N/Nc2ncccc2[N+](=O)[O-])c1O`, for which the inhibition is -1.95%. For `COc1cccc(/C=N/Nc2ncccc2[N+](=O)[O-])c1OC` the value was 1.4%; for `O=[N+]([O-])c1cc(/C=N\Nc2ccccn2)ccc1Cl`, -14.6%; for `Cc1cc(C(=O)N/N=C/c2cc(Cl)cc([N+](=O)[O-])c2O)c2ccccc2n1`, 54.6%. As for `O=C(N/N=C/c1cc(Cl)cc([N+](=O)[O-])c1O)c1cc(-c2ccccn2)nc2ccccc12`, the inhibition came out at 4.78%. As to `COc1cc(/C=N/Nc2nc3ccccc3s2)cc([N+](=O)[O-])c1O`, the inhibition was 22%. Take `CN(C(=O)COC(=O)c1ccccc1SCC(=O)N1CCCC1)C1CCS(=O)(=O)C1` (centres undefined): the inhibition was -9.96%. Take `Cc1ccccc1CCNC(=O)C1CC(O)CN1C(=O)Nc1ccccc1` (centres undefined): the inhibition is -7.09%. As to `O=S(=O)(NCc1ccccc1F)c1cccc(S(=O)(=O)N2CCOCC2)c1`, the inhibition is -6.99%.

With `O=C(NC(=S)Nc1ccc(Cl)cn1)c1cc([N+](=O)[O-])ccc1N1CCOCC1`, the inhibition worked out at 5.35%. Consider `Cc1ccc(S(=O)(=O)N2CCN(C(=O)c3ccccc3)CC2)cc1`, for which the inhibition came out at 9.38%. In the case of `COc1ccc(CCNC(=O)C(=O)c2c(C)[nH]c3ccccc23)cc1`, the inhibition came to 12%. For the molecule `O=C(NCCc1ccccc1)c1ccc(Br)o1`, the inhibition turned out to be 73.4%.

Take `NC(=O)NCCC1=CCCCC1`: the inhibition is -8.64%. On to `O=C(NCCC1=CCCCC1)c1ccc(Cl)cc1`, for which the inhibition turned out to be 76.5%.

In the case of `COc1ccc(C(=O)NCCC2=CCCCC2)cc1`, the inhibition came to 71.4%. As for `CCN(CC)C(=O)c1cccc(NC(=O)c2cc(-c3ccccn3)nc3ccccc23)c1`, the inhibition was determined as 57%. On to `Cc1nnc2sc(SCC(=O)Nc3ccc(Br)cc3)nn2c1=O`, for which the inhibition is -4.78%. Turning to `CCOc1ccccc1C(=O)NC1CC2CCCC(C1)N2C1CC1` (centres undefined), the inhibition worked out at 0.26%. For `CCOc1ccc(S(=O)(=O)N2CCOCC2)cc1NC(=O)CN1C(=O)NC(C)(c2ccccc2)C1=O` (centres undefined), the inhibition stood at 6.19%.

Turning to `Nc1ncnc(Sc2ccccc2)c1[N+](=O)[O-]`, the inhibition amounted to 67.8%. Turning to `Cc1nc(Sc2ccccc2)c(C#N)c(C)c1[N+](=O)[O-]`, the inhibition amounted to 16.8%. To `C#CCN(CC=C)C(=O)c1ccc(OC2CCN(S(=O)(=O)N(C)C)CC2)cc1` belongs -9.64%; to `O=C(CCC1COc2ccccc2O1)Nc1ccc(Cl)cn1` (centres undefined), 79.7%; to `Cc1cccc(NC(=O)C2COc3ccccc3O2)n1` (centres undefined), 75.7%. For the molecule `O=C(Nc1ccccn1)C1COc2ccccc2O1` (centres undefined), the inhibition worked out at 77%. To `O=C(C1COc2ccccc2O1)N1CCCC1` (centres undefined) belongs 70.2%; to `O=C(COC(=O)C1COc2ccccc2O1)Nc1cccc(Cl)c1` (centres undefined), 6.42%. For the molecule `CC1CCCN(C(=O)C2COc3ccccc3O2)C1` (centres undefined), the inhibition turned out to be 57.7%. Regarding `Cc1ccnc(NC(=O)C2COc3ccccc3O2)c1` (centres undefined), the inhibition came to 2.12%. With `O=C(Nc1ccncc1)C1COc2ccccc2O1` (centres undefined), the inhibition was 29.1%. On to `CCOC(=O)CNC(=O)CN1CCC(c2nc3ccccc3[nH]2)CC1`, for which the inhibition was -5.38%. Take `COc1ccc(N/C=C/C(=O)c2ccc(Oc3ncccn3)cc2)cc1`: the inhibition is -0.22%. As for `C/C(CC(=O)NC1CCCCC1)=N\NC(=O)Cc1ccc(-c2ccccc2)cc1`, the inhibition turned out to be 9.13%. In the case of `O=C(C1=C[C@@H](c2ccccc2)C[C@@H](OCc2ccc(CO)cc2)O1)N1CCN(Cc2ccc3c(c2)OCO3)CC1`, the inhibition worked out at 38.2%. For `O=C(CNC(=O)Cc1ccccc1)NCC(=O)OCc1ccc(C(=O)c2ccccc2)cc1`, the inhibition was found to be 4.67%. In the case of `COc1ccc(-n2nc(C(=O)NCC(=O)NCc3cccc(F)c3)c3ccccc3c2=O)cc1Cl`, the inhibition was -7.9%.

Regarding `O=S(=O)(c1ccc2nc(COc3ccccc3)[nH]c2c1)N1CCOCC1`, the inhibition was -3.8%. Turning to `CC(C)(C)C(=O)CN1C2=NCCCN2c2ccccc21`, the inhibition is 12.1%.

With `CCOc1ccc(N(CC(=O)NCc2ccccc2)S(=O)(=O)c2ccc(C)cc2)cc1`, the inhibition was 0.73%. To `CCN(CC1COc2ccccc2O1)C(=S)NC1CC2CCC1C2` (centres undefined) belongs 0.66%.

In the case of `COC(=O)c1ccc(C)c(NC(=O)C2COc3ccccc3O2)c1` (centres undefined), the inhibition worked out at 57.8%. With `CC1CCCC(NC(=O)C2COc3ccccc3O2)C1C` (centres undefined), the inhibition came to 17.1%. For `COC(=O)c1ccccc1NC(=O)C1COc2ccccc2O1` (centres undefined) the value was 59.7%; for `Cc1[nH]c2ccccc2c1C(=O)C(C)OC(=O)c1ccccc1NCCO` (centres undefined), 17.8%; for `CCCCN(Cc1ccco1)S(=O)(=O)c1csc(C(N)=O)c1`, 38.5%. Consider `CSc1ccccc1C(=O)N(C)C(c1ccccc1)c1ccccc1`, for which the inhibition came to 13.8%. As to `CCNc1nc(NC(C)C)nc(SCCOc2ccc(C)cc2)n1`, the inhibition stood at 6.84%. For `Cc1ccc(OCCCn2ccnc2)cc1C` the value was 70.8%; for `Cc1cc(OCCCn2ccnc2)ccc1[N+](=O)[O-]`, 39.3%. Turning to `Cc1cc(OCCCn2ccnc2)cc(C)c1Cl`, the inhibition was -6.72%. As to `C=CCc1cc(Cl)ccc1OCCn1ccnc1`, the inhibition came out at 31.9%. In the case of `Clc1ccc(SCCCCn2cncn2)cc1`, the inhibition was 26.1%.

Regarding `C=CCc1cc(C)ccc1OCCCn1ccnc1`, the inhibition was 26.9%. For `Cc1cc(C)cc(OCCCn2ccnc2)c1`, the inhibition amounted to 76%. As for `Clc1ccc(SCCn2ccnc2)cc1`, the inhibition came to 71.2%. As to `CS(=O)(=O)N1CCC(C(=O)NCCN2CCN(Cc3ccccc3)CC2)CC1`, the inhibition was -1.43%. To `Cc1ccc(-c2csc(N3CCC[C@@H]3C(=O)NCCn3c(C(F)(F)F)nc4ccccc43)n2)cc1` belongs 42.9%; to `C[C@@H](NC(=O)c1nc[nH]c1C(=O)N[C@H](C)c1ccccc1)c1ccccc1`, 66%; to `O=C(O)c1ccc2c(=O)n3cc(C(=O)c4ccccc4O)cc(Cl)c3nc2c1`, -0.88%. For `Fc1ccc2c(c1)C(c1ccncc1)=NNC(c1ccc(Br)cc1)=N2`, the inhibition is 21.1%. With `O=C(N/N=C/c1ccc2cccnc2c1)c1ccco1`, the inhibition amounted to 14.9%. In the case of `COc1ccc(CCNS(=O)(=O)c2c(N)n(C)c(=O)n(C)c2=O)cc1OC`, the inhibition was determined as 3.12%. To `CCOc1ccc(C(=O)Nc2cc(S(=O)(=O)Nc3ccccc3Cl)ccc2N2CCOCC2)cc1` belongs 4.51%; to `CS(=O)(=O)N(CC(=O)NCC1CCCO1)c1cc(Cl)cc(Cl)c1` (centres undefined), -12.1%; to `Clc1cc(Br)ccc1OCCn1ccnc1`, 40%. As to `Clc1ccccc1OCCCn1ccnc1`, the inhibition is -0.75%. As to `Clc1ccc(OCCn2ccnc2)c2ccccc12`, the inhibition worked out at 17.9%.

Regarding `Cc1ccc(OCCCn2ccnc2)c(Br)c1`, the inhibition was 27.2%.

In the case of `O=C(CCNC(=O)C1CCN(S(=O)(=O)c2ccccc2)CC1)NCCc1ccc(Cl)cc1`, the inhibition worked out at 1.82%. For the molecule `CN1CCN(C(=O)C2CCCN(S(=O)(=O)c3ccc(Br)cc3)C2)CC1` (centres undefined), the inhibition came to 8.61%. Take `COc1ccc(CCn2c(N3CCN(Cc4ccccc4)CC3)nc3c2c(=O)[nH]c(=O)n3C)cc1`: the inhibition came out at 15.1%.

Take `CC1(c2nnc(-c3ccc(Cl)cc3)o2)CC(c2cccc(Cl)c2)=NO1` (centres undefined): the inhibition was determined as 79.6%. Regarding `CC1(c2nnc(-c3cccc(Cl)c3)o2)CC(c2ccc(F)cc2)=NO1` (centres undefined), the inhibition was found to be 70.9%.

On to `CC1(c2nnc(-c3ccc(Cl)cc3)o2)CC(c2ccc(Cl)cc2)=NO1` (centres undefined), for which the inhibition stood at 36.6%. Regarding `CC1(c2nnc(-c3ccccc3)o2)CC(c2ccccc2)=NO1` (centres undefined), the inhibition amounted to 79.5%.

In the case of `Cc1ccc(OCCn2ccnc2)c(C)c1`, the inhibition is 6.35%. As to `CCOc1cc(/C=C2\CCn3c2nc2cc(Cl)ccc2c3=O)ccc1O`, the inhibition was 9%.

`CN(c1ccccc1)S(=O)(=O)c1cc(Cl)ccc1Cl`: the inhibition was determined as 28.7%. Consider `CCOc1cc(NC(=O)c2ccccc2OC)c(OCC)cc1NC(=O)c1ccccc1`, for which the inhibition stood at 8.11%.

Regarding `C/C(=N\NC(=O)c1ccc2c(c1)OCO2)c1ccc2c(c1)OCO2`, the inhibition is 41.2%. For `C/C(=N\NC(=O)c1ccccc1)c1ccc2c(c1)OCO2`, the inhibition stood at 35.4%. In the case of `O=C(CCSc1ccccc1)NCc1cccnc1`, the inhibition is -1.43%.
